Compound activity from PubChem BioAssay.
CHT inh: inhibits the human high affinity choline transporter; Q9GZV3; CHT-expressing cells, membrane potential dye, choline response; stronger effect = lower value; B-score at 10 µM; 310,000 compounds, 0.86% hits; AID 488975;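 active means B-score over 3 SD under the library average, and starting fluorescence ratio not unusually high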;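 further: choline stimulus applied at its EC90 after an EC20 pre-addition; B-score computed on integrated fluorescence ratio after choline addition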
Target sequence (Q9GZV3 whole entry, looked up): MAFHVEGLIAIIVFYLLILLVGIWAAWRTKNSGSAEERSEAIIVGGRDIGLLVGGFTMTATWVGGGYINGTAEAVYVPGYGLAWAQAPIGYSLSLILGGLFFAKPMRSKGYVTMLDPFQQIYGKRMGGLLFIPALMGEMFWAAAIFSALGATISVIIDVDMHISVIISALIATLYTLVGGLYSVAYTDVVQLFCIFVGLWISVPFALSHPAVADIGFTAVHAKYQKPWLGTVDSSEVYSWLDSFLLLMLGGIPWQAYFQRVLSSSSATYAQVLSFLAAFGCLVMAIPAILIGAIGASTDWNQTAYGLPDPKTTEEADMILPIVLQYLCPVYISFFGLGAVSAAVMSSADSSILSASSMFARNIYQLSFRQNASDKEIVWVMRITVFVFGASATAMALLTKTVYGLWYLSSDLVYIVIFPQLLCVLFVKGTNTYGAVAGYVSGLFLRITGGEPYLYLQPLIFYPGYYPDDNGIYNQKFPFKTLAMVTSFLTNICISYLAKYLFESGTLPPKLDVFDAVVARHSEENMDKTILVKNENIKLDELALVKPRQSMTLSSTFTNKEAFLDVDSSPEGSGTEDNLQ
EP2 mod: modulates human prostaglandin E2 receptor EP2 signaling. EP2-expressing cells, cAMP HTRF FRET, PGE2 co-stimulation. induction, % at 25 µM. 260,000 compounds, 0.83% hits. AID 940;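 active means compounds whose cAMP rise, as percent of the full-agonist control response, exceeds 60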;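 further: rat C6 glioma line stably carrying human EP2 under a CMV promoter; the protocol text gives 20 µM as final concentration; 100% = response of wells given 1 µM PGE2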
PGE2 EP2 inh: inhibitors of human EP2 prostaglandin E2 receptor; C6 glioma cells expressing human EP2, cAMP TR-FRET; cells stimulated with saturating PGE2; inhibition, % at 25 µM; P43116; AID 1422; 260,000 compounds, 0.52% hits;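 active means percent inhibition above 40 after rounding to a whole number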;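 further: rat C6 glioma host cells with rolipram phosphodiesterase inhibitor present; the protocol text gives 20 µM as final concentration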
CHT allo act: allosterically activates the human high affinity choline transporter; CHT-expressing cells, membrane potential dye, choline EC20; stronger effect = higher value; LV-AA mutant CHT in HEK293 cells; AID 488977; B-score at 10 µM; Q9GZV3; 310,000 compounds, 0.49% hits;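 active means initial fluorescence not abnormally high and integrated response B-score, plate-corrected, over 3 SD above library mean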
Active calls of the source: *; i = inactive; . = no result given; ! = not confirmed by another sample. This is a sample that favours compounds with a hit; in the whole collection about 2% have one here.

SMILES	CHT inh	EP2 mod	PGE2 EP2 inh	CHT allo act
O=C(O)/C=C\C(=O)Nc1ccc2cn[nH]c2c1	.	-20.3	5.8	.
N#Cc1nc(-c2ccccc2Cl)oc1N1CCCCC1	i	63.1*	9.4	i
COC(=O)c1ccc(OC(=O)CS(=O)c2ccccc2[N+](=O)[O-])cc1 (stereo unspecified)	i	9.4	2.7	i
C=Cn1cc[n+](CC(=O)c2ccc(C)cc2)c1	i	24.3	5.0	i
CCOC(=O)C(=CNc1ccc(C(F)(F)F)cc1Cl)C(=O)OCC	i	68.6*	5.9	i
CCSc1nnc(-c2ccncc2)o1	i	-4.1	11.6	i
COc1cc(C(=O)Nc2sc3c(c2C(=O)O)CC(C)(C)OC3)cc(OC)c1OC	.	-14.3	5.6	.
CC(C)c1nc2ccc(Br)cn2c1NC1CCCC1	i	64.9*	0.2	i
COc1cc(OC)cc(-c2nnc(SCC(=O)N3c4ccccc4Sc4ccccc43)o2)c1	i	61.0*	12.9	i
CCC(c1nnnn1CCOC)N(Cc1ccc(F)cc1)Cc1cc2cc(C)c(C)cc2[nH]c1=O (stereo unspecified)	.	17.7	13.9	.
Cc1nn(-c2ccccc2)c2[nH]c(=O)c(CNc3ccccc3N3CCOCC3)cc12	.	-24.2	7.2	.
c1ccc(-c2cc(-c3nnc(-c4ccncc4)o3)c3ccccc3n2)cc1	.	79.5*	8.0	.
Cc1ccc(S(=O)(=O)N2CCC(C(=O)Nc3nnc(-c4ccco4)s3)CC2)cc1	i	-2.6	46.0*!	i
CN(C)CCN(Cc1ccc(Cl)cc1)Cc1cccs1	.	-49.6	6.3	.
O=C(Cn1nnc(-c2ccc(N3CCOCC3)cc2)n1)NCC1COCCO1 (stereo unspecified)	.	6.1	7.4	.
CCn1c(CSc2nc(C)cc(C)n2)nnc1SCC(=O)Nc1ccccc1Cl	.	-1.0	6.4	.
Cn1c(=O)[nH]c(=O)c2[nH]c(N3CCN(CCO)CC3)nc21	.	13.1	10.7	.
CNc1oc(-c2ccc(C)cc2)nc1P(=O)(c1ccccc1)c1ccccc1	i	60.5*	7.6	i
O=C1NC2(CCN(Cc3cn[nH]c3-c3cccs3)CC2)Oc2ccccc21	.	-22.6	6.7	.
Cc1cc(Cl)ccc1Nc1sc(C(=O)c2cc3cc(Cl)ccc3o2)c(N)c1C#N	.	-15.8	50.5*	.
CC(C)NCC(O)Cn1c2c(c3ccccc31)CCc1c-2cnn1-c1ccccc1 (stereo unspecified)	-6.48*	-30.0	20.7	i
COc1ccc([C@H]2/C=C\CN(C(=O)c3ccc(C)cc3)[C@@H](C)C(=O)N2Cc2ccc(F)cc2)cc1	i	.	16.6	i
CSc1nnc(-c2cc(-c3ccc(C)cc3)nc3ccccc23)o1	i	20.0	11.1	i
COc1cccc(CN2CCN(C(=O)c3ccc4nc(C)c(C)nc4c3)[C@@H](C)C2)c1	.	-27.1	.	.
Cc1onc(-c2c(F)cccc2Cl)c1C(=O)N[C@@H]1C(=O)N2[C@H]1SC(C)(C)[C@H]2C(=O)O	.	20.3	54.8*	.
SMILES	CHT inh	EP2 mod	PGE2 EP2 inh	CHT allo act
O=C1C=CC(=O)c2c(O)c(Cl)c(Cl)c(O)c21	.	-19.7	128.8*	.
CCN(CC)CCNC(=O)c1ccc2c(c1NCCO)C(=O)c1ccccc1C2=O	i	-58.7	56.1*	i
c1ccc([P+](CC[P+](c2ccccc2)(c2ccccc2)c2ccccc2)(c2ccccc2)c2ccccc2)cc1	.	18.4	45.1*	.
S=c1nc[nH]c2c1cnn2-c1ccccc1	i	71.0*	9.4	i
CCN1/C(=C\c2ccc3cccc(C)c3[n+]2C)C=Cc2cc(C)ccc21	.	-44.3	12.5	.
CC(=O)c1ccc2c(c1)Nc1ccccc1S2	i	-15.3	19.7	i
Cc1ccc(-n2c(C)c3c(C)nnc(C)c3c2C)cc1N	i	-6.9	6.4	i
N#CC(c1ccccc1)c1ccc(C(=O)c2ccc(F)cc2)cc1 (stereo unspecified)	i	62.5*	-1.1	i
COc1ccccc1OCCSc1nnc(C)n1-c1ccccc1	i	-18.4	18.8	i
CCOc1ccc(CNc2ccc3c(c2)nc(C)n3C)cc1	i	-20.2	19.7	i
CCOC(=O)C(=CNc1cc(C)ccc1-n1cccc1)C(=O)OCC	i	64.7*	3.8	i
CC(=O)N1N=C(c2cccs2)CC1c1ccc(Br)cc1 (stereo unspecified)	i	.	.	i
Cc1ccccc1C(=O)N=c1c(C#N)cc2c(=O)n3cccc(C)c3nc2n1Cc1ccco1	i	0.4	.	i
COc1ccc(C(=O)NC(=S)NNC(=O)[C@H]2C[C@@H]2c2ccccc2)cc1OC	i	-13.7	13.9	i
Cc1nn(-c2ccc(F)cc2)c2[nH]c(=O)c(CNCc3ccccc3F)cc12	.	-12.8	7.3	.
CCc1cc2cc(C)ccc2nc1SCC(=O)Nc1cc(C)ccc1OC	.	4.6	9.9	.
CCOC(=O)C1(C)/C(=N/Nc2ccc(Cl)cc2)C(=O)C(=O)N1c1ccccc1 (stereo unspecified)	i	61.2*	3.0	i
CCC1C(=NO)C(CC)C(c2ccccc2)NC1c1ccccc1 (stereo unspecified)	i	62.7*	0.4	i
CCc1ccc(-c2cc(-c3n[nH]c(=S)n3CC)c3ccccc3n2)cc1	-11*	25.0	9.4	i
CSc1nc(SCC(=O)NC(c2ccccc2)c2ccccc2)c2c3c(sc2n1)CN(C)CC3	i	-0.2	13.3	i
COc1ccc(OC)c(N=c2ssnc2Cl)c1	i	-69.6	77.3*	i
CCCNC(=O)c1noc2c1CCc1cc(OC)ccc1-2	i	-28.6	9.0	i
Cc1ccc2cc(CN(C(=O)c3cnccn3)C3CCCCC3)c(=O)[nH]c2c1	.	-38.6	18.9	.
CC(C)C(=O)N1CCN(c2ccc(NC(=O)c3ccc([N+](=O)[O-])o3)cc2Cl)CC1	.	-45.6	115.8*	.
CC(NC(=O)C1CC1)c1nc2cccnc2n1C(C)C (stereo unspecified)	.	-3.4	11.6	.
SMILES	CHT inh	EP2 mod	PGE2 EP2 inh	CHT allo act
CCN(CC)CC(=O)NCC1(c2ccccc2)CCCC1	i	25.8	4.4	i
CCOC(=O)c1ccc(NC(=O)CSc2nnc3n2C(C)(C)Cc2ccccc2-3)cc1	.	-5.7	5.2	.
CCc1cccc(CC)c1NC(=O)CSc1nc2cc3c(cc2cc1C#N)OCCO3	.	63.4*	32.9	.
N#CC(C#N)=C1C=CC=CN1/C(=C\c1ccccc1)C(=O)c1cccs1	i	1.8	49.5*	i
O=C(Nc1nc2c(Cl)ccc(Cl)c2s1)c1ccco1	i	-16.7	70.0*	i
[N-]=[N+]=CC(=O)C(c1ccccc1)(c1ccccc1)c1ccccc1	i	75.7*	8.4	i
COc1ccccc1NC(=O)Nc1nn(C)c2cccc(OC)c12	i	75.3*	11.9	i
Cc1cc(N/N=C/c2ccc(O)cc2O)nc(-c2ccccc2O)n1	i	-56.7	80.3*	i
